Reference: the supplement of paper PMC10849652
Targets with a hit are over-represented here; the source holds about 7,900 in all. About 0.6% of all pairs of compound and target were hits. A number with no mark means an inactive call.

What was measured:
Assay in all cases: log2 fold change, soluble protein after heating vs DMSO (PISA); higher = thermal stabilisation; K562 cells, 10 uM, 30 min; active = over 0.2 and 3.5 SD of the protein, either way, in both replicates (recomputed)
[1] = compound: CC[C@@H]1C(=O)N(C)c2cnc(Nc3ccc(C(=O)NC4CCN(C)CC4)cc3OC)nc2N1C1CCCC1
Procedure, shortened: (§1)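 K562 cells (2×10^6 cells/mL) were treated with 10 μM compound for 30 min, and aliquots were heated for 3 min over 48°C-58°C. Pooled aliquots were extracted in PBS with 0.5% NP-40 at 4°C, and the supernatant after 21,000xg for 90 min was measured by TMTpro 16plex LC-MS/MS with channel sums equalised. Reported thermal stability, relative to control samples and from duplicates, is a log2 fold change.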

volasertib = compound: CC[C@@H]1C(=O)N(C)c2cnc(Nc3ccc(C(=O)N[C@H]4CC[C@H](N5CCN(CC6CC6)CC5)CC4)cc3OC)nc2N1C(C)C [volasertib]
Procedure, shortened: as §1

[2] = compound: CC[C@H](C)N1C=C(C2=C(C=C(C=C21)C3=CN=C(C=C3)N4CCNCC4)C(=O)NCC5=C(C=C(NC5=O)C)C)C
Procedure, shortened: as §1

epoxomicin = compound: CC[C@H](C)[C@@H](C(=O)N[C@@H]([C@@H](C)O)C(=O)N[C@@H](CC(C)C)C(=O)[C@]1(CO1)C)NC(=O)[C@H]([C@@H](C)CC)N(C)C(=O)C [epoxomicin]
Procedure, shortened: as §1

[3] = compound: CCn1c(C(=O)N(C2CC2)C2CC2)cc2c3c(ncn3C)c(Nc3cc(C)n(C)n3)nc21
Procedure, shortened: as §1

[4] = compound: CCn1cc(-c2ccnc3[nH]c(-c4cccc(CN(C)C)c4)cc23)c(-c2ccc(NC(=O)N(C)C)cc2)n1
Procedure, shortened: as §1

[5] = compound: CN(C)CC(=O)Nc1ccc2[nH]c(=O)c3ccccc3c2c1
Procedure, shortened: as §1

rosiglitazone = compound: CN(CCOC1=CC=C(C=C1)C[C@H]2C(=O)NC(=O)S2)C3=CC=CC=N3 (racemic) [rosiglitazone]
Procedure, shortened: as §1

[6] = compound: CN1C2=C(C3=C1C(=O)N(N=C3)CC4=CC(=CC=C4)N)SC(=C2)S(=O)C
Procedure, shortened: as §1

[7] = compound: CN1CCC(CNc2ccc3ncc(-c4cccc(OC(F)(F)F)c4)n3n2)CC1
Procedure, shortened: as §1

UniProt Q9H4A4, sequence (Q9H4A4 whole entry, looked up): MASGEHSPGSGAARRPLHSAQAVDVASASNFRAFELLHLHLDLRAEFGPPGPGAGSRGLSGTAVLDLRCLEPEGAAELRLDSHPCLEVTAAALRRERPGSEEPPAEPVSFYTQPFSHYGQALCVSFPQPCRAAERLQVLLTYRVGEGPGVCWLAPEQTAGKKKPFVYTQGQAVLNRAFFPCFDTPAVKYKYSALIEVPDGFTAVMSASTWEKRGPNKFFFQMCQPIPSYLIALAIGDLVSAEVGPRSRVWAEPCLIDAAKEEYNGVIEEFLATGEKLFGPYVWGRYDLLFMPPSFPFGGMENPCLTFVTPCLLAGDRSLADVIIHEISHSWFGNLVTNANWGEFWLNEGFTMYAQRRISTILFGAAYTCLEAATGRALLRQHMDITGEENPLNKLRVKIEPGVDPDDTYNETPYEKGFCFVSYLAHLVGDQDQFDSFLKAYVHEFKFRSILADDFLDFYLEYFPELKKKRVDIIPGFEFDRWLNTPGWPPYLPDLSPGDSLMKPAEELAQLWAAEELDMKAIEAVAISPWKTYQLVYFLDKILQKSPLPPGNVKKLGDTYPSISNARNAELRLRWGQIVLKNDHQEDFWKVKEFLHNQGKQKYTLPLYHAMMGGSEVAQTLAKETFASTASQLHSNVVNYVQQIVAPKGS
UniProt Q15050, sequence (Q15050 whole entry, looked up): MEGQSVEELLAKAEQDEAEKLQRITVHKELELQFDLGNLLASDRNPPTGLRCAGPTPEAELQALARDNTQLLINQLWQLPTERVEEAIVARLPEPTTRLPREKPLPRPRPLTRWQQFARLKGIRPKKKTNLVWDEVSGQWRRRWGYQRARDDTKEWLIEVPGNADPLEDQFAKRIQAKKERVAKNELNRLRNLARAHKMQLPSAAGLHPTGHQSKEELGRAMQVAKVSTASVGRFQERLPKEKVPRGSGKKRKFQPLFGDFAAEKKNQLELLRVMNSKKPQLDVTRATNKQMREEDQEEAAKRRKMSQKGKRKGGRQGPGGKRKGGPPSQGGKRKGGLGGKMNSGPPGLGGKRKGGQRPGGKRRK
UniProt Q8IZV5, sequence (Q8IZV5 whole entry, looked up): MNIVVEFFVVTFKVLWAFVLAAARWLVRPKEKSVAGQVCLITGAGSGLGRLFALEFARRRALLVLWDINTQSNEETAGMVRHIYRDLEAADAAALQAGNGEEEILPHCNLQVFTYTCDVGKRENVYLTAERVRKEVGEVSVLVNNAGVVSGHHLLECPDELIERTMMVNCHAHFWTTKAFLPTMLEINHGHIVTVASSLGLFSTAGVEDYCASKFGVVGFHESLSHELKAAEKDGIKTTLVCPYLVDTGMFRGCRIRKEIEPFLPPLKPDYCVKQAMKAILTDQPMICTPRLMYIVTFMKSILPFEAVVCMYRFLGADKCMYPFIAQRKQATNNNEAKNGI
UniProt Q9NPQ8, sequence (Q9NPQ8 whole entry, looked up): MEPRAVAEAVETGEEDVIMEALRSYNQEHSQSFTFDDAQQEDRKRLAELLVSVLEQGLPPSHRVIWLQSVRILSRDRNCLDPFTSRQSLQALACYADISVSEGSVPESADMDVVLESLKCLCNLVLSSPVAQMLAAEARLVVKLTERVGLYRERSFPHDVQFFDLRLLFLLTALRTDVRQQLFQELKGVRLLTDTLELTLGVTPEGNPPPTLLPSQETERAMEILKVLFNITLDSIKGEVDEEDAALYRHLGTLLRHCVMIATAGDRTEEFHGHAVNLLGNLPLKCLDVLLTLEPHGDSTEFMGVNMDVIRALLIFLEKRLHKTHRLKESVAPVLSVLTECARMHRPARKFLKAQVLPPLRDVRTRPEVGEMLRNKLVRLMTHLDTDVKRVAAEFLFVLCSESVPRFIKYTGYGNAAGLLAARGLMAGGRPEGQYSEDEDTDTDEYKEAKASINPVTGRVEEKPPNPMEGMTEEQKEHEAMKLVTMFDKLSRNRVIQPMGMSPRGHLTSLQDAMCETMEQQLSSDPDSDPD
UniProt Q6NUM9, sequence (Q6NUM9 whole entry, looked up): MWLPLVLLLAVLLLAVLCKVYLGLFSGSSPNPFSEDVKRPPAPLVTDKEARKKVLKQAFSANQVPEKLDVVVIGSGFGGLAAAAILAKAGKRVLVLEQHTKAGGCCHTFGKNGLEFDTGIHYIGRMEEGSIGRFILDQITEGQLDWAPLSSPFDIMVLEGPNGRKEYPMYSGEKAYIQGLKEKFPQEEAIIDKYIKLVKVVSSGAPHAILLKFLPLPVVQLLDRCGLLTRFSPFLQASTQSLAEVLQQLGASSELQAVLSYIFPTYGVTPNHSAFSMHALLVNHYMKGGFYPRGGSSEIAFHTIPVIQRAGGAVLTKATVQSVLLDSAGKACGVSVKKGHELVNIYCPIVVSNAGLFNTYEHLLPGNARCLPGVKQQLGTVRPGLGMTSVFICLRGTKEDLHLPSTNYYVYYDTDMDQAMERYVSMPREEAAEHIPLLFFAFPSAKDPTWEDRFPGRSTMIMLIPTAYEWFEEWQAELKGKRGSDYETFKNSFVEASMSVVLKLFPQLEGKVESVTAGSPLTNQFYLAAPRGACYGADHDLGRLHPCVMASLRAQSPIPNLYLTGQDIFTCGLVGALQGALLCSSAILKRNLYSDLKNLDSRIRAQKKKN
UniProt Q9BUV8, sequence (Q9BUV8 whole entry, looked up): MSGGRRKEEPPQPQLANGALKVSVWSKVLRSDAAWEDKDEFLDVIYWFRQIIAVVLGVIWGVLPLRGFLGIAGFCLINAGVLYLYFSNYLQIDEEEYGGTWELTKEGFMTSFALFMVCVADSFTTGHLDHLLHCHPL
UniProt P51151, sequence (P51151 whole entry, looked up): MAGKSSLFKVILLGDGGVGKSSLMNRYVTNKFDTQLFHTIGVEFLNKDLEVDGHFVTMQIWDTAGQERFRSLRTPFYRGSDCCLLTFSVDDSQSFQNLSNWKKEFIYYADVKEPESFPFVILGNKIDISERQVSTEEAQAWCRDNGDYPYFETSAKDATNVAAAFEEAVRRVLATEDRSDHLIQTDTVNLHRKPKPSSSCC
UniProt O95059, sequence (O95059 whole entry, looked up): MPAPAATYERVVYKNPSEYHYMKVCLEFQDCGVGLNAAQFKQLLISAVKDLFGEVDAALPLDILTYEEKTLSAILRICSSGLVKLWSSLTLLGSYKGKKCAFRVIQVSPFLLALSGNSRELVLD
UniProt Q9H6H4, sequence (Q9H6H4 whole entry, looked up): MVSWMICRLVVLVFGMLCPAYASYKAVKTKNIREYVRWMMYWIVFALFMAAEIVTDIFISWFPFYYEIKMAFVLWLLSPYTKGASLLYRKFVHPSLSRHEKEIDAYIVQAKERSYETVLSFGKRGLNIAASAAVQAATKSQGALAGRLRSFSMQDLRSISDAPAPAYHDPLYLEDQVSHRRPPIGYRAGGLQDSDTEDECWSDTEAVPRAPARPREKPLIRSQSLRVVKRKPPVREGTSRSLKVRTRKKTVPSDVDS
UniProt P35244, sequence (P35244 whole entry, looked up): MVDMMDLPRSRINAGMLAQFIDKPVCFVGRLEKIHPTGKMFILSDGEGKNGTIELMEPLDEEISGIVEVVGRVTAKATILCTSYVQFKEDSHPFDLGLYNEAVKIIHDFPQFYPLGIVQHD
UniProt Q8TD22, sequence (Q8TD22 whole entry, looked up): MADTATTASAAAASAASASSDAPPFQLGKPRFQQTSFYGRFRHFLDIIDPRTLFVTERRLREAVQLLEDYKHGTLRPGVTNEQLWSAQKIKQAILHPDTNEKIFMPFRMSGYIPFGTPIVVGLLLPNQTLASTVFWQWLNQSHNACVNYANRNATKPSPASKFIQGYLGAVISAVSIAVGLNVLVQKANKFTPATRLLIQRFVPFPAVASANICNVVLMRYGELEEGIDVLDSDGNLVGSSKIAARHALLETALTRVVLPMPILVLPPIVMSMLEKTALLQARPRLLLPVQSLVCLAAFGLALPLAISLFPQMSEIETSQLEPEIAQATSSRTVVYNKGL
UniProt Q9Y3L5, sequence (Q9Y3L5 whole entry, looked up): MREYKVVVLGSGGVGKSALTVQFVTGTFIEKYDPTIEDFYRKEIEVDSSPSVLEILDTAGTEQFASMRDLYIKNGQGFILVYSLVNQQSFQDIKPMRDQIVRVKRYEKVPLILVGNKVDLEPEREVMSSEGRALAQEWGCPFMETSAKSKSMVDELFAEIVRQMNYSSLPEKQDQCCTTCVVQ
UniProt Q9BY42, sequence (Q9BY42 whole entry, looked up): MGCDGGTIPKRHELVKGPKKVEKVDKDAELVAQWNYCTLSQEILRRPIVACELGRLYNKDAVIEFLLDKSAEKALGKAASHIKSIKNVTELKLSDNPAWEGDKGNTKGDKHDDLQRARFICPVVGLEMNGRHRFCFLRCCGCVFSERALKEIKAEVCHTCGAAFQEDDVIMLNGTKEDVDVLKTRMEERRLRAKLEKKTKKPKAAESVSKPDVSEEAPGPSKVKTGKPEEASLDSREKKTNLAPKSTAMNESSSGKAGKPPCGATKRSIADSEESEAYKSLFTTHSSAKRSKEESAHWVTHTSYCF
UniProt Q7L4I2, sequence (Q7L4I2 whole entry, looked up): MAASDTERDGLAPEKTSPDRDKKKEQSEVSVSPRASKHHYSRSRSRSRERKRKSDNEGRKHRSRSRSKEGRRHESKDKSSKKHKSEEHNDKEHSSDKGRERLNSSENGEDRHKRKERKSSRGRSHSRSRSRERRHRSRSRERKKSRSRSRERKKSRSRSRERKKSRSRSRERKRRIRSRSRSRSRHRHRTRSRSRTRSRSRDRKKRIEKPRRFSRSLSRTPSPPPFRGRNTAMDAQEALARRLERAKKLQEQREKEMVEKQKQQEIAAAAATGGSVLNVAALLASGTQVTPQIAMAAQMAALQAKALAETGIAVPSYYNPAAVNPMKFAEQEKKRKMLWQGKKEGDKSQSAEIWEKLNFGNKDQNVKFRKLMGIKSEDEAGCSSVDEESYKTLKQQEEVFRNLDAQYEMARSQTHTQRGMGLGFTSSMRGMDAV
UniProt O00584, sequence (O00584 whole entry, looked up): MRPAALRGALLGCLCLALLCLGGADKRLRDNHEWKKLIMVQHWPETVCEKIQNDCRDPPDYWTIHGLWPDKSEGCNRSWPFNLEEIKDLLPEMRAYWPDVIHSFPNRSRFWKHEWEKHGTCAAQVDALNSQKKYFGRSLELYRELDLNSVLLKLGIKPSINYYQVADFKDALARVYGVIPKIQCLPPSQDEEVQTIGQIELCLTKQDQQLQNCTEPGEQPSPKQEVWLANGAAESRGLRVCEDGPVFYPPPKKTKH

Target	log2 fold change [1]	log2 fold change (volasertib)	log2 fold change [2]	log2 fold change (epoxomicin)	log2 fold change [3]	log2 fold change [4]	log2 fold change [5]	log2 fold change (rosiglitazone)	log2 fold change [6]	log2 fold change [7]
RDH11 (UniProt Q8TC12)	-0.213	-0.543 (active)	0.015	0.045	-0.024	-0.072	0.037	-0.041	0.027	-0.466 (active)
RSPRY1 (UniProt Q96DX4)	0.082	-0.001	-0.019	0.034	0.006	-0.034	-0.014	0.011	-0.176	0.219 (active)
RAB5IF isoform 5 (UniProt Q9BUV8)	-0.025	0.036	-0.129	0.017	0.011	-0.056	-0.031	0.028	0.003	0.092
SFXN5 (UniProt Q8TD22)	0.048	-0.034	0.022	-0.009	-0.012	-0.039	0.006	0.007	-0.209	0.063
SESN2 (UniProt P58004)	-0.244	-0.522 (active)	0.165	0.083	0.061	-0.292	0.115	-0.081	0.015	-0.247
RPS25 (UniProt P62851)	0.063	0.338	0.012	-0.172	0.034	0.134	-0.03	-0.062	0.122	0.146
RPS19 (UniProt P39019)	0.147	0.319	0.008	-0.115	0.041	0.091	-0.073	-0.063	0.147	0.121
RPS13 (UniProt P62277)	0.219	0.567	0.035	-0.324	0.055	0.236	-0.066	-0.12	0.219	0.243
RPP14 (UniProt O95059)	0.079	0.07	-0.048	-0.06	0.013	0.08	-0.04	-0.021	-0.076	0.244 (active)
RBM26 isoform 2 (UniProt Q5T8P6)	-0.207	-0.299	0.151	0.098	-0.061	-0.069	0.072	0.094	-0.011	-0.177
RPS21 (UniProt P63220)	0.089	0.238 (active)	-0.04	0.028	0.028	0.055	-0.045	-0.019	-0.004	0.073
RIC8A isoform 3 (UniProt Q9NPQ8)	-0.149	-0.526 (active)	0.11	0.061	-0.009	0.036	0.011	0.095	-0.005	-0.186
RAC1 (UniProt P63000)	-0.024	0.03	0.026	0.019	0.019	0.044	0.05	0.069	-0.067	0.35 (active)
REEP4 (UniProt Q9H6H4)	-0.023	-0.043	-0.011	-0.08	0.024	0.051	-0.015	-0.033	0.079	-0.134
RNASET2 (UniProt O00584)	-0.275 (active)	-0.196	0.023	-0.027	0.039	0.045	0.036	-0.006	-0.036	-0.413 (active)
RETSAT (UniProt Q6NUM9)	-0.073	-0.073	0.024	-0.003	-0.083	-0.012	0.036	0.042	-0.011	0.053
RDH10 (UniProt Q8IZV5)	0.068	0.037	0.034	-0.026	-0.056	0.021	-0.006	0.021	-0.19	0.09
RSRC2 (UniProt Q7L4I2)	0.003	-0.032	-0.022	0.031	0.006	-0.043	0.007	0.008	-0.028	-0.025
RRAGB (UniProt Q5VZM2)	0	0.011	-0.017	0.047	0.015	-0.041	-0.027	-0.015	-0.022	-0.191
RHOA (UniProt P61586)	-0.098	0.134	0.065	0.049	0.024	0.071	-0.025	-0.057	-0.037	0.01
RPA3 (UniProt P35244)	-0.006	-0.056	-0.002	0.06	0.021	-0.044	0.163	0.003	-0.054	0.039
RNPEP (UniProt Q9H4A4)	0.015	-0.303 (active)	0.078	0.042	-0.074	-0.09	0.034	0.077	-0.036	-0.119
RTF2 (UniProt Q9BY42)	-0.18	-0.45 (active)	0.003	0.118	-0.049	0.012	0.005	-0.055	-0.017	0.161
RHOXF2 (UniProt Q9BQY4)	0.014	0.061	-0.046	0.024	-0.079	0.086	-0.028	-0.013	0.074	-0.073
RAB9A (UniProt P51151)	-0.061	-0.024	-0.001	0.064	-0.003	0.004	0.034	0	-0.034	-0.252 (active)
RRS1 (UniProt Q15050)	0.291	0.286	0.023	-0.381	0.051	0.143	-0.029	-0.147	0.28	0.268
RAP2C (UniProt Q9Y3L5)	0.02	0.05	0.042	0.172	0.054	0.097	0.052	-0.045	-0.105	0.173
